Of roughly 7,900 targets only a part is listed; those with a hit were picked by preference. About 0.6% of all pairs of compound and target were hits.
Legend:
Assay in all cases: log2 fold change, soluble protein after heating vs DMSO (PISA); higher = thermal stabilisation; K562 cells, 10 uM, 30 min; active = over 0.2 and 3.5 SD of the protein, either way, in both replicates (recomputed)
[1] = compound: C1=CC=C(C=C1)[C@H](COC2=CC3=C(C=C2)NC(=O)N3)NC(=O)C4=CC=CN(C4=O)CC5=CC(=C(C=C5)F)F
Summary of the method: (§1)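 Values are thermal stability changes relative to control samples and are taken from duplicates. They are stated as log2 fold changes. Before quantification by TMTpro 16plex LC-MS/MS with equalised channel sums, K562 cells at 2×10^6 cells/mL were treated with 10 μM compound for 30 min, heated in aliquots for 3 min across 48°C-58°C, pooled, extracted in PBS with 0.5% NP-40 at 4°C, and centrifuged at 21,000xg for 90 min to give the soluble supernatant.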

[2] = compound: CC1=C(SC2=C1C(=N[C@H](C3=NN=C(N32)C)CC(=O)N)C4=CC=C(C=C4)Cl)C
Summary of the method: as §1

[3] = compound: CC1=C2C(=CC=C1)N=C(N(C2=O)C3=CC=CC=C3C)CN4C=NC5=C(N=CN=C54)N
Summary of the method: as §1

[4] = compound: Cc1sc2c(c1C)C(c1ccc(Cl)cc1)=N[C@@H](CC(=O)OC(C)(C)C)c1nnc(C)n1-2
Summary of the method: as §1

[5] = compound: c1ccc([C@@H]2C[C@H]2NC2CCNCC2)cc1
Summary of the method: as §1

Measured: log2 fold change

OGFOD2 (UniProt Q6N063)
Sequence of UniProt Q6N063 (Q6N063 whole entry, looked up): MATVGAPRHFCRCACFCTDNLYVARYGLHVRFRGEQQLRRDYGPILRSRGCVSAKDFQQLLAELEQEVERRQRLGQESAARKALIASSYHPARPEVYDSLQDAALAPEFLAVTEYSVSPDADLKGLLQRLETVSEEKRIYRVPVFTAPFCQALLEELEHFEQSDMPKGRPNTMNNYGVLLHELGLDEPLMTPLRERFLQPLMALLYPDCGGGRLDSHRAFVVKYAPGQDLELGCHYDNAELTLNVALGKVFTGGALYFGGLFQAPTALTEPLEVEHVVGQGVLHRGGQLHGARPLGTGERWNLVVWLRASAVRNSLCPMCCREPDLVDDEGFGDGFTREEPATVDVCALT
inactive: [1] 0.124 | [2] 0.097 | [3] 0.024 | [4] 0.091 | [5] 0.053

ORC3 isoform 2 (UniProt Q9UBD5)
Sequence of UniProt Q9UBD5 (Q9UBD5 whole entry, looked up): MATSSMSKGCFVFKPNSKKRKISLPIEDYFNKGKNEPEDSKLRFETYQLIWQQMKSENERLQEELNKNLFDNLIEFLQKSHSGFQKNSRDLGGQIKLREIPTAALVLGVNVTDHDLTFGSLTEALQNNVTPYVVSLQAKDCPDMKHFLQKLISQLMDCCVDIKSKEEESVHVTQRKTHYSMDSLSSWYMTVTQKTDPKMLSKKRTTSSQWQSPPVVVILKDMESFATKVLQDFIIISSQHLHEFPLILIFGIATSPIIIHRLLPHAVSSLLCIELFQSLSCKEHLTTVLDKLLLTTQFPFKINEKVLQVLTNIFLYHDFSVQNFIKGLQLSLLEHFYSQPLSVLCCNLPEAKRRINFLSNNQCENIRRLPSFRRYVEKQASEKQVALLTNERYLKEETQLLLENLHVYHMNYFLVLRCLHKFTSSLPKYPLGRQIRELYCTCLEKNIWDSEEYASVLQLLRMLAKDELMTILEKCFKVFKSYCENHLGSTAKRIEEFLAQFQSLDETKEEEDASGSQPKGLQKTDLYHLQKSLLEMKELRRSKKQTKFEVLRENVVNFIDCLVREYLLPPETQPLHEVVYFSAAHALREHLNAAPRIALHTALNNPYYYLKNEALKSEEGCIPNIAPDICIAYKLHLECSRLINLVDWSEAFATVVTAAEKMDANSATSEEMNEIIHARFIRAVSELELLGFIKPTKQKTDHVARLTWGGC
inactive: [1] -0.098 | [2] 0.032 | [3] 0.107 | [4] 0.013 | [5] -0.079

MINK1 (UniProt Q8N4C8)
Sequence of UniProt Q8N4C8 (Q8N4C8 whole entry, looked up): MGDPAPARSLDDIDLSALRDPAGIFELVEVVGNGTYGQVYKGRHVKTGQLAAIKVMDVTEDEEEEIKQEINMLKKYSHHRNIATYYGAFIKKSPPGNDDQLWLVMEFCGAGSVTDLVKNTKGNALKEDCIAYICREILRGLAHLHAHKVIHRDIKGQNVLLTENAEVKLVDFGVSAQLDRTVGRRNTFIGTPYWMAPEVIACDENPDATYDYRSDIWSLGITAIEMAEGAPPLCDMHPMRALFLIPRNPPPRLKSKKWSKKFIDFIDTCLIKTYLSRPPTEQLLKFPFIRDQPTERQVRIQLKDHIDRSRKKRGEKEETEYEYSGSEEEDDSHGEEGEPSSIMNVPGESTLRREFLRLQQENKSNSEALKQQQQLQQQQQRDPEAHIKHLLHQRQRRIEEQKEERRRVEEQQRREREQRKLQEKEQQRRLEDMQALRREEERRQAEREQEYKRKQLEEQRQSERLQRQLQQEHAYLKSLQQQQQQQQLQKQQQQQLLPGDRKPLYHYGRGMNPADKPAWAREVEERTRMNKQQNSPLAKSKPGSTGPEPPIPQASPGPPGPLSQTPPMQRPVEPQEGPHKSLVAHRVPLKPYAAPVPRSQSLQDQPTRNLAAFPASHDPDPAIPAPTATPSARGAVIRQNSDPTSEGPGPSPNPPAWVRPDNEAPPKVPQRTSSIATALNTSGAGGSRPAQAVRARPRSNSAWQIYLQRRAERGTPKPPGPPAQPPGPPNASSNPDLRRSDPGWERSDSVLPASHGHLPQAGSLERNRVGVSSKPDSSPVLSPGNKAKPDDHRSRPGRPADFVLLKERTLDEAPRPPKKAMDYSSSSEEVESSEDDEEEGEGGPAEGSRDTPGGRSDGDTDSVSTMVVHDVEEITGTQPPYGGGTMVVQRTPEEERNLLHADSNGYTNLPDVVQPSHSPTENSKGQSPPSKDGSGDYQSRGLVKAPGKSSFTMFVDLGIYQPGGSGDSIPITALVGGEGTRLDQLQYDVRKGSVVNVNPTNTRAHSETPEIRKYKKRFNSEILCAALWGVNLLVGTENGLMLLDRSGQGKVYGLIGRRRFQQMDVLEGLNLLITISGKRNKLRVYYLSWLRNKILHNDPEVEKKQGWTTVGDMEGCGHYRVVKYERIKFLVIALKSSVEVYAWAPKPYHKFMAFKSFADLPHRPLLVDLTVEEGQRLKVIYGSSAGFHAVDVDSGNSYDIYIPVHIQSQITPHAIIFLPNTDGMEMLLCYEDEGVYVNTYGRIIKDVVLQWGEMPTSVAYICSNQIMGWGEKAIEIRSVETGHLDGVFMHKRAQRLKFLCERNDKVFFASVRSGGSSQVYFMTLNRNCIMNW
inactive: [1] -0.036 | [2] 0.024 | [3] -0.01 | [4] 0.037 | [5] 0.005

OTUD4 (UniProt Q01804)
Sequence of UniProt Q01804 (Q01804 whole entry, looked up): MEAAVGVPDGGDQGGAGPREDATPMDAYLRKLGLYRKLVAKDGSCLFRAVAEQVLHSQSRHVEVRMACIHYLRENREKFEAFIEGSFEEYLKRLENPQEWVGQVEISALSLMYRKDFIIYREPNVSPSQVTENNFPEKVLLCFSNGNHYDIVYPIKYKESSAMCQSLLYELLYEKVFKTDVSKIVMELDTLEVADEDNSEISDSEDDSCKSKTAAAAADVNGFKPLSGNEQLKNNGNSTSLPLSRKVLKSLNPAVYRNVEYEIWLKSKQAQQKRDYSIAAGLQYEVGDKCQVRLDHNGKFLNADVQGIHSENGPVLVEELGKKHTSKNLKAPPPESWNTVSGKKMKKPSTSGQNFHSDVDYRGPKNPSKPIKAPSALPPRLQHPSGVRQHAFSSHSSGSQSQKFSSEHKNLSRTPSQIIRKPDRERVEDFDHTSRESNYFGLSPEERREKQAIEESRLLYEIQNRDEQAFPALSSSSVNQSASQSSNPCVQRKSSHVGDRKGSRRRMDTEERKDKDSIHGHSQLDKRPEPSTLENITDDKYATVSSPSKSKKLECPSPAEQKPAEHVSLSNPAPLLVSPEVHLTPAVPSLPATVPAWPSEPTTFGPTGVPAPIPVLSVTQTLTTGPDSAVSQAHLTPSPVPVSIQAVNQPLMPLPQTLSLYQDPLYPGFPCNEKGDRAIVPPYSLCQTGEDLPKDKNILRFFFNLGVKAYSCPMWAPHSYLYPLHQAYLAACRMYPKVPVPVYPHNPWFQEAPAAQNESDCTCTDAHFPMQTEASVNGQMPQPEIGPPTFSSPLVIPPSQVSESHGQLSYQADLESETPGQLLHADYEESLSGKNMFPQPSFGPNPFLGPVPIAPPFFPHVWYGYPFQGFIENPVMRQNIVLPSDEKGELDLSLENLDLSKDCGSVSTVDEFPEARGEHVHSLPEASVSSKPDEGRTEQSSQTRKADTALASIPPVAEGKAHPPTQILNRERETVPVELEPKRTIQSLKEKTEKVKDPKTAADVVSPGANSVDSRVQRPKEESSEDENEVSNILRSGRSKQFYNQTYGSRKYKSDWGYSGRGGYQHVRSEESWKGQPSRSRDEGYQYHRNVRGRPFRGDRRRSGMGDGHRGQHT
inactive: [1] 0.033 | [2] -0.034 | [3] -0.05 | [4] 0.111 | [5] 0.011

NFATC3 (UniProt Q12968)
Sequence of UniProt Q12968 (Q12968 whole entry, looked up): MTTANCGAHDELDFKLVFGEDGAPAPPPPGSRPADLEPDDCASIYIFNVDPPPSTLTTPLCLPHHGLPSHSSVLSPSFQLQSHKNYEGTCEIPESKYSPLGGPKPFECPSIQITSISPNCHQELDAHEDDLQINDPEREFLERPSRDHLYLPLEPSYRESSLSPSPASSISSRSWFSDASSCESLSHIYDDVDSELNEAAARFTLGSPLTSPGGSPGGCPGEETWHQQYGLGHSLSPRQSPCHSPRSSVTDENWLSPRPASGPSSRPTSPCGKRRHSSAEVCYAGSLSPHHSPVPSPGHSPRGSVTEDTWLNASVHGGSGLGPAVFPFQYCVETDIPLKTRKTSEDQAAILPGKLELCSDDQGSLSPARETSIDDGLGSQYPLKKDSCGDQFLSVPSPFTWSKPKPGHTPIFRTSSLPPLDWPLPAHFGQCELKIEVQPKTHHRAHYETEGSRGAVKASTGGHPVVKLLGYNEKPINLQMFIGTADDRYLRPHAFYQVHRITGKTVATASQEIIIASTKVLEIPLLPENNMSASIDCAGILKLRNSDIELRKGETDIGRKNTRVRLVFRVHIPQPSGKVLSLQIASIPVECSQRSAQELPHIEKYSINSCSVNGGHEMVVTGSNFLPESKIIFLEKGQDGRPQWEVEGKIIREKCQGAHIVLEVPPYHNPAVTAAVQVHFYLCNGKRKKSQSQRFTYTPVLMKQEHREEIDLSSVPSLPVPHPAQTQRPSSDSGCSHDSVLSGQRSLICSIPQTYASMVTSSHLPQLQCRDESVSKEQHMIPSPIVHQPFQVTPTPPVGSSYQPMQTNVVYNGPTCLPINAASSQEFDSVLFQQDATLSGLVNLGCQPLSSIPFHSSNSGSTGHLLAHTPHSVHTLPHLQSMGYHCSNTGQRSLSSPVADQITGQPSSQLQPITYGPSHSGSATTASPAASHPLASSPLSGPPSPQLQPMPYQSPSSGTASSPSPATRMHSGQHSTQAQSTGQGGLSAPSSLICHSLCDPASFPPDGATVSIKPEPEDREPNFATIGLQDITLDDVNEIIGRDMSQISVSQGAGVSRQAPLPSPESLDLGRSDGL
inactive: [1] -0.03 | [2] 0.081 | [3] 0.12 | [4] 0.16 | [5] 0.065

PAAF1 (UniProt Q9BRP4)
inactive: [1] -0.012 | [2] 0.043 | [3] 0.076 | [4] -0.014 | [5] 0.008

NMT2 (UniProt O60551)
inactive: [1] -0.045 | [2] 0.053 | [3] 0.092 | [4] 0.026 | [5] -0.107

OTULIN (UniProt Q96BN8)
Sequence of UniProt Q96BN8 (Q96BN8 whole entry, looked up): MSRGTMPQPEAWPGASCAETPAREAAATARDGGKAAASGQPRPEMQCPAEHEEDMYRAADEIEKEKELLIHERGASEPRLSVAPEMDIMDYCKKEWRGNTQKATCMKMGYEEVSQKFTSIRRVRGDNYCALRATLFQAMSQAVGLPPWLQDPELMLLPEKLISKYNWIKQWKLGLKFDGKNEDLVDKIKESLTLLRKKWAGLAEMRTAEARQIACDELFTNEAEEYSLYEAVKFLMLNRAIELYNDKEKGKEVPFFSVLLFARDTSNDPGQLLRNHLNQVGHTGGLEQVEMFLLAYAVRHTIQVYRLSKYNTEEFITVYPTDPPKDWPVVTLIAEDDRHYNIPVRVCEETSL
inactive: [1] -0.07 | [2] -0.019 | [3] 0.124 | [4] 0.005 | [5] 0.005

NFYB (UniProt P25208)
inactive: [1] -0.015 | [2] -0.119 | [3] -0.165 | [4] -0.048 | [5] 0.057

From the supplement of paper PMC10849652
